This note sets out measurements from PubChem BioAssay (Tox21).

Inconclusive results are not listed. Entries that show only a call come without a potency. Active and inactive are the calls of the source. Calls follow the shape of the dose curve; as a rule, active = well fitted cell-killing curve with a large enough effect in the repeat runs; inconclusive = weak or mixed curves, or effect the other way; inactive = flat fitted curve, though single readings scatter.
Potency is read from the fitted curve at half-maximal effect.

The experiment is described as follows: qHTS assay to identify small molecule agonists of the constitutive androstane receptor (CAR) signaling pathway - cell viability counter screen (AID 1224836). Also: nearly all actives have a fitted effect of over 45% in size. The settings on record: HepG2-CYP2B6-hCAR viability, CellTiter-Fluor, 23 h, PK11195 added to every well; series mostly up to 92.4 µM. From the text:
U.S. Tox21 Program National Center for Advancing Translational Sciences [NCATS] NIH Chemical Genomics Center [NCGC] U.S. Environmental Protection Agency [EPA] National Institutes of Environmental Health Sciences [NIEHS] National Toxicology Program [NTP] U.S. Food and Drug Administration [FDA] Tox21 Assay Overview: The constitutive androstane receptor (CAR) is a nuclear receptor which regulates multiple drug metabolizing enzymes (DMEs) and transporters. Activating CAR will generally increase the transcription and subsequent translation of CYP2B6 and CYP3A4. These two DMEs represent about 50% of the drug metabolizing potential in the body. […] Recently, there have also been studies performed indicating CARs role in energy metabolism and cancer therapy. Therefore, inducing CARs activity could have a potential effect on diabetes and cancer. Identifying environmental toxins and compounds which modulate CAR, through the use of the Tox21 10K compound collection, will be an important step in determining the toxicity and potential therapeutic effects these factors will have on the human body. To differentiate true CAR agonists from cytotoxic substances, the assay is multiplexed with a cell viability assay.
Tox21 Assay Protocol Summary: A double-stable (hCAR and CYP2B6-2.2kb) transfected cell line, derived from human hepatoma (HepG2) cells, was utilized for the duration of the quantitative high-throughput screens. The HepG2-CYP2B6-hCAR cells were dispensed at 2500 cells/4 uL/well in 1536-well white solid bottom plates using a Multidrop Combi. After the assay plates were incubated at 37 C/5% CO2 for 4 hrs, 23 nL of compounds at 15 concentrations (from 5-48 columns) or positive control (from 1 to 4 columns) were transferred to the assay plates using a Pintool station. One uL of PK11195 (final concentration = 0.75 uM) was added, using a Flying Reagent Dispenser, inside each well. After a 23 hr incubation period at 37 C/5% CO2, 1 uL of CellTiter-Fluor reagent was added into each well of the assay plates using a Flying Reagent Dispenser. The fluorescence intensity in the plates was then measured using a ViewLux plate reader.
With `COC(=O)c1sccc1S(N)(=O)=O`, the Potency entry is “inactive”.

As for `CCOCCC(=O)OCC`, the Potency result is “inactive”.

In the case of `CCCCCCCCCCCCCC(=O)OCC(O)CO` (stereo not given), the Potency entry is “inactive”.

As for `CCOC(=O)Oc1ccc(CCNC(=O)[C@H](CCSC)NC(C)=O)cc1OC(=O)OCC`, the Potency entry is “inactive”.

`Cc1ccc(N(CC2=NCCN2)c2cccc(O)c2)cc1`: the Potency result is “inactive”.

`CCCCCCCCCCCCCCCCCC(=O)OCC(CC)CCCC` (stereo not given): the Potency entry was “inactive”.

With `C=Cc1ccc(OC(C)=O)cc1`, the Potency entry is “inactive”.

As to `CCC(=O)OCc1ccc(OC)cc1`, the Potency result was “inactive”.

For the compound `O=S(=O)(O)CO`, the Potency result is “inactive”.

Turning to `FC(F)(F)C(F)(F)C(F)(F)C(F)(F)CCI`, the Potency entry was “inactive”.

For the compound `CCO[Si](C)(CCCOCC1CO1)OCC` (stereo not given), the Potency result is “inactive”.

On to `CN1C(CSCC(F)(F)F)Nc2cc(Cl)c(S(N)(=O)=O)cc2S1(=O)=O` (stereo not given), for which the Potency result was “inactive”.

Take `O=C(/C=C/c1ccc([N+](=O)[O-])cc1)c1ccccc1`: the Potency was 61.3 µM (active).

As to `CC(C(=O)O)c1ccc(C(=O)c2cccs2)cc1` (stereo not given), the Potency result was “inactive”.

In the case of `CC(=O)OCCC(C)CC(C)(C)C` (stereo not given), the Potency result is “inactive”.

Regarding `CCN(CC)C(=O)N1CCN(C)CC1`, the Potency result was “inactive”.

With `N[C@@H](Cc1cc(I)c(O)c(I)c1)C(=O)O`, the Potency entry is “inactive”.

Consider `COc1ccc(CCN(C)CCCN2CCc3cc(OC)c(OC)cc3CC2=O)cc1OC`, for which the Potency entry was “inactive”.

For `CC(C)c1ccc(C(=O)N=C(N)N)cc1S(C)(=O)=O`, the Potency entry was “inactive”.

With `CCN(Cc1cccc(S(=O)(=O)O)c1)c1ccc(C(=C2C=CC(=[N+](CC)Cc3cccc(S(=O)(=O)O)c3)C=C2)c2ccc(O)cc2S(=O)(=O)[O-])cc1`, the Potency was 16.6 µM (active).

Turning to `CCCCCCCC(=O)Oc1c(Br)cc(C#N)cc1Br`, the Potency result is “inactive”.

As for `COC(OC)OC`, the Potency result is “inactive”.

Consider `CCN(CC)CC(=O)Nc1c(C)cccc1C(=O)OC`, for which the Potency entry was “inactive”.

For `O=C1OC[C@H](Cc2cccc(O)c2)[C@H]1Cc1cccc(O)c1`, the Potency result is “inactive”.

In the case of `CCCCCCCC(=O)OCCCCCC`, the Potency result was “inactive”.

As for `O=C(O)CN1C(=O)c2cccc3cccc(c23)C1=O`, the Potency entry is “inactive”.

For `Cc1c[nH]c2ccccc12`, the Potency entry was “inactive”.

Take `CC(=O)N[C@@H](Cc1ccc(O)cc1)C(=O)O`: the Potency result was “inactive”.

On to `CCCCOCCOC(=O)c1cccnc1`, for which the Potency result was “inactive”.

In the case of `CCCCCCCC/C=C\CCCCCCCC(=O)OCCO`, the Potency entry was “inactive”.

In the case of `O=C(O)CNC(=O)c1ccccc1I`, the Potency result is “inactive”.

As for `CC12CC3CC(C)(C1)CC(N)(C3)C2`, the Potency result is “inactive”.

`c1ccc(CNc2ncnc3c2ncn3C2CCCCO2)cc1` (stereo not given): the Potency entry was “inactive”.

As for `[Cl][Nd]([Cl])[Cl]`, the Potency result was “inactive”.

For `CCCCCCCC/C=C/C(=O)O`, the Potency result is “inactive”.

As for `O=[N+]([O-])c1ccc2ncccc2c1`, the Potency entry is “inactive”.

For the compound `O=C(O)c1ccc(O)cc1O`, the Potency result is “inactive”.

Turning to `COC(=O)CC(C(C)=O)C(=O)OC` (stereo not given), the Potency result is “inactive”.

Turning to `C[C@@H]1[C@H](O)[C@@H](C)/C=C/C=C\C=C\C=C\C=C\C=C\C=C\[C@H](O[C@@H]2O[C@H](C)[C@@H](O)[C@H](N)[C@@H]2O)C[C@@H]2O[C@](O)(C[C@@H](O)C[C@@H](O)[C@H](O)CC[C@@H](O)C[C@@H](O)CC(=O)O[C@H]1C)C[C@H](O)[C@H]2C(=O)O` (stereo in doubt), the Potency result is “inactive”.

Turning to `O=C(NC(Cc1cc(=O)[nH]c2ccccc12)C(=O)O)c1ccc(Cl)cc1` (stereo not given), the Potency entry was “inactive”.
